This is one part of a sample in which hits are shown more often than they occur.
Shiga inhibitor: Shiga toxin inhibition. Vero cells, Shiga toxin protein synthesis inhibition reporter. inhibition, % at 38.7 µM. 290,000 compounds, 9.2% hits; in the data active = inhibition mostly above about 28%, no sharp cut-off; inactive = mostly below about 43%
TbPYK inhibitor: T. brucei pyruvate kinase inhibition; 410,000 compounds, 0.12% hits; TbPYK enzyme, Kinase-Glo Plus ATP luminescence, 45 min; Q57TT1; Potency, µM (titrated, usually from 76.8 µM), usual class: inhibitors; also: nearly all actives have a fitted effect of over 50% in size
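ADP (130 uM final) triggers the TbPYK reaction after compound addition; incubation is 45 min at room temperature. Kinase-Glo Plus is then added and luminescence imaged. Normalized data are fitted to concentration-effect curves.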
Sm TGR inh: S. mansoni TGR enzyme inhibition; purified TGR, DTNB reduction, TNB absorbance 405 nm; Potency, µM (doses to about 114 µM), hits mostly inhibitors; 360,000 compounds, 3% hits; AID 485364; also: nearly all actives have a fitted effect of over 60% in size
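Kinetic colorimetric format: TGR-catalysed, NADPH-driven DTNB reduction monitored via TNB absorbance. Enzyme dispensed at 20 nM; compound exposure 15 min at room temperature before reaction start.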
Cycloheximide cs: affects cycloheximide protein synthesis inhibition readout, counter-screen; max response, %; 300,000 compounds, 12% hits; cell reporter, cycloheximide protein synthesis inhibition counterscreen; in the data active = max response mostly above about 13%, no sharp cut-off; inactive = mostly below about 14%; also: read at 38.3 µM for the half of the compounds with a filed dose
LmPK inhibitor: LmPK (Leishmania mexicana) enzyme inhibition. Q27686. Potency, µM (doses to about 57.5 µM), usual class: inhibitors. 290,000 compounds, 0.37% hits. purified LmPK, Kinase-Glo ATP luminescence, 1 h
Target sequence (Q27686 whole entry, looked up): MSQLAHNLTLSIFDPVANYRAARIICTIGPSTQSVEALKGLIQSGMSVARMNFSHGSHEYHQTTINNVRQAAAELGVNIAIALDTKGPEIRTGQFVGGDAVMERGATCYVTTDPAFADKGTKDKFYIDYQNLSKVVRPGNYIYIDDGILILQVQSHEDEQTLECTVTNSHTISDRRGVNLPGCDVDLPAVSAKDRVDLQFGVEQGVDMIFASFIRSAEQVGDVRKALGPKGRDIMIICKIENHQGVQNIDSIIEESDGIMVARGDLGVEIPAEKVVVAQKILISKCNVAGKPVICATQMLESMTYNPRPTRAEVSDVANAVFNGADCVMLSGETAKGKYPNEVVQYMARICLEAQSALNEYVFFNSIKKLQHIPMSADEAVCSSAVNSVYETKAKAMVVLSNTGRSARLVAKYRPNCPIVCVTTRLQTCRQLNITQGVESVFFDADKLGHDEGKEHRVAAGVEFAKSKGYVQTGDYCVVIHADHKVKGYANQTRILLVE
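Purified LmPK (0.1 nM) with 0.5 mM PEP and 0.1 mM ADP in imidazole buffer pH 7.2 with MgCl2/KCl, 1 h at room temperature. ATP formed was read by luciferase luminescence and normalized to no-enzyme and uninhibited controls.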
FBPA Giardia inh: Giardia lamblia aldolase inhibition. 290,000 compounds, 0.71% hits. Potency, µM (highest dose often 59.6 µM), hits mostly inhibitors. A8B2U2. purified Giardia FBPA; also: nearly all actives have a fitted effect of over 55% in size
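40 nM FBPA preincubated 10 min at RT with compound (up to 57.5 uM final), then substrate plus GAPDH/TPI/NAD/arsenate coupling and diaphorase/resazurin added. Fluorescence read after 20 min at RT, 525/598 nm.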
Large screens that a line does not name were inactive. Unless noted, calls follow the shape of the dose curve; as a rule, active = well fitted curve in the direction sought with a large enough effect; inconclusive = small, poorly fitted or top-dose-only effect, or another doubt; inactive = no such curve, though single readings can be large; an effect the other way counts as inactive or inconclusive.

O=C(Nc1ccc(F)cc1F)c1cc2n(n1)C(C(F)(F)F)C1CCCCC1N2 (configuration not stated)	Shiga inhibitor 84, Cycloheximide cs 30
CCn1cnc2cc(NCc3ccc(C)cc3)ccc21	Shiga inhibitor 90, Cycloheximide cs 60
COc1cccc(CNC(=O)c2ccc(NC(=O)C3=CSCCO3)cc2)c1	Shiga inhibitor 116, Cycloheximide cs 22 (no result: FBPA Giardia inh)
Cc1ccc(OCCN2CCN(C)CC2)c([N+](=O)[O-])c1	none
Cn1ncc2c(Nc3ccc(-c4ccccc4)cc3)ncnc21	Shiga inhibitor 76, Cycloheximide cs 41
COc1ccc(CCC(=O)N2CCCC(Nc3ccc(OC)cc3)C2)cc1 (configuration not stated)	none
Cc1ccc(-c2csc(N3CCC[C@@H]3C(=O)NCCn3c(-c4ccncc4)nc4ccccc43)n2)cc1	none
CCOc1ccc(N2CC(NC(=O)c3ccc(S(=O)(=O)N4CCCC4)cc3)CC2=O)cc1 (configuration not stated)	none (no result: Shiga inhibitor, Cycloheximide cs, LmPK inhibitor, FBPA Giardia inh)
Cc1ccc(C)c(CSc2nc3ccncc3n2CC(=O)Nc2ccc(N(C)C)cc2)c1	none (no result: Shiga inhibitor, Cycloheximide cs, LmPK inhibitor, FBPA Giardia inh)
CCC1CCc2nc3sc(C(=O)Nc4cccc(C(F)(F)F)c4)c(N)c3cc2C1 (configuration not stated)	none (no result: Shiga inhibitor, Cycloheximide cs, LmPK inhibitor, FBPA Giardia inh)
COc1ccc(OC)c2c1cc(C(=O)N[C@@H](Cc1ccccc1)C(=O)O)n2C	none
O=c1c2cc3c(cc2nc2sc(Nc4ccc(F)c(Cl)c4)nn12)OCO3	none (no result: Shiga inhibitor, Cycloheximide cs, LmPK inhibitor, FBPA Giardia inh)
Cc1ccc(/C=N/Nc2nc3ccccc3s2)o1	Shiga inhibitor 75, Cycloheximide cs 43
Cc1csc(NC(=O)c2cc3c(s2)CCCC3)n1	Shiga inhibitor 81, Cycloheximide cs 62, LmPK inhibitor inconclusive
COc1ccc(-c2nnc(SCCc3ccccc3)n2N)cc1	Shiga inhibitor 24
O=C(OCn1ncc(Cl)c(Cl)c1=O)c1cccc(C(F)(F)F)c1	Sm TGR inh 5.6µM
COc1ccc(-c2nnc(SCC(=O)NCC3CCCO3)n2C)cc1 (configuration not stated)	none
Cc1ccc(-c2cc(C(=O)NC3CCCC3)no2)cc1	Shiga inhibitor 92, Cycloheximide cs 37
O=[N+]([O-])c1ccc(-c2csc(Nc3ccccc3)[n+]2Cc2ccccc2)cc1	Shiga inhibitor 29, Cycloheximide cs 33
O=P1(O)Oc2c(c(-c3ccccc3)cc3ccccc23)-c2c(-c3ccccc3)cc3ccccc3c2O1	none (no result: Shiga inhibitor, TbPYK inhibitor, Sm TGR inh, Cycloheximide cs, LmPK inhibitor)
CCN(CC)c1ccc(NC(=O)COC(=O)c2cccs2)cc1	Shiga inhibitor 55, Cycloheximide cs 44
COCCCNC(=O)N1[C@H](c2cccs2)[C@@H](C)C(=O)[C@@H](C)[C@@H]1c1cccs1	none (no result: Shiga inhibitor, Cycloheximide cs, LmPK inhibitor, FBPA Giardia inh)
Cc1cc(OCC(=O)Nc2ccc(C(=O)OC3CCCCC3)cc2)ccc1Cl	none (no result: Shiga inhibitor, Cycloheximide cs, LmPK inhibitor, FBPA Giardia inh)
Cc1cc(=O)[nH]c(N/N=C/c2ccc(C)o2)n1	none
CCCCCOc1ccc(Cn2ccnc2)cc1[N+](=O)[O-]	Shiga inhibitor 64
COc1cccc(-c2c(C(=O)N/N=C(\C)c3cccs3)nnn2-c2nonc2N)c1	none
O=C(CC1SC(N2CCCC2)=NC1=O)Nc1ccc(C(=O)NCCOc2ccccc2F)cc1 (configuration not stated)	none (no result: Shiga inhibitor, Cycloheximide cs, LmPK inhibitor, FBPA Giardia inh)
C[C@@]1(C(NC(=O)c2cccs2)c2ccc(-c3ccccc3)cc2)C[C@H]1C1CCCCC1 (some centres not stated)	none (no result: Shiga inhibitor, TbPYK inhibitor, Sm TGR inh, Cycloheximide cs, LmPK inhibitor)
CCCC(C)C(=O)OCC(=O)Nc1ccc(Br)cc1 (configuration not stated)	Sm TGR inh 45µM (no result: TbPYK inhibitor)
CCN(CC)C(=O)C1CCCN(c2ncnc3c2cnn3-c2ccc(Cl)cc2)C1 (configuration not stated)	Shiga inhibitor 62, Cycloheximide cs 23
O=C(COC(=O)c1cccnc1Cl)Nc1cc(S(=O)(=O)N2CCCCCC2)ccc1Cl	none (no result: Shiga inhibitor, Cycloheximide cs, LmPK inhibitor, FBPA Giardia inh)
Cc1ccsc1/C=N/n1cnc2sc(C)c(C)c2c1=O	Cycloheximide cs 16
Cc1csc(NC(=O)c2cc3c(s2)CCCCC3)n1	Cycloheximide cs 15, LmPK inhibitor inconclusive
O=[N+]([O-])c1ccccc1OCCN1CCCC1	none
CCN1CCN(c2ccc(NC(=O)Cc3ccccc3)cc2)CC1	Shiga inhibitor 67, Cycloheximide cs 15
c1ccc2[nH]c(SCCN3CCOCC3)nc2c1	Cycloheximide cs 20
CNc1ccc(-c2cccc(C(=O)N3CCOCC3)c2)cn1	none (no result: Shiga inhibitor, Sm TGR inh, Cycloheximide cs, LmPK inhibitor, FBPA Giardia inh)
COc1ccc(/C=N/NC(=O)c2ccccc2OC)cc1COc1ccc(C)cc1	none
OCCCc1nc2n(n1)C(c1cccs1)C=C(c1ccccc1)N2 (configuration not stated)	Sm TGR inh inconclusive (no result: TbPYK inhibitor)
O=C(Nc1ccc(F)cc1F)c1cc2nc3c(c(C(F)(F)F)n2n1)CCCC3	Cycloheximide cs 26
Cc1ccc2c(c1)C1CCCC3C1N2CC(=O)N3Cc1ccccc1 (configuration not stated)	Sm TGR inh 50µM, FBPA Giardia inh inconclusive (no result: TbPYK inhibitor)
O=C(Cc1ccccc1)Nc1ccc(C(=O)Nc2ccc(O)cc2)cc1	none
C/C(=N\NC(=O)c1ccc(F)cc1)c1ccc(NC(=O)Cc2ccccc2)cc1	Shiga inhibitor 90, Cycloheximide cs 41 (no result: FBPA Giardia inh)
CCOC(=O)N1C(C)CN(/[N+]([O-])=N/Oc2ccc([N+](=O)[O-])cc2[N+](=O)[O-])CC1C (configuration not stated)	none (no result: TbPYK inhibitor, Sm TGR inh, LmPK inhibitor)
COc1ccc(C(=O)NC(=S)N(C)C2CCCCC2)cc1	Shiga inhibitor 50, Cycloheximide cs 36 (no result: FBPA Giardia inh)
Cc1ccc([N+](=O)[O-])c(OCCN2CCCCCC2)c1	none
CC(=O)Nc1ccc(/C(C)=N/NC(=O)c2ccc(F)cc2)cc1	Shiga inhibitor active, Cycloheximide cs 24
C=CCn1c(SCc2nc3ccccc3[nH]2)nnc1-c1ccccn1	Cycloheximide cs 27

Compound activity deposited in PubChem BioAssay by National Center for Advancing Translational Sciences (NCATS).
